D2 PAM-1 = potentiates the human D2 dopamine receptor allosterically; P14416; DiscoveRx D2 beta-arrestin cells, luminescence, 90 min; 100% = 57 uM dopamine signal; potentiation, % (no concentration beside the values); 360,000 tested, 0.23% active; in the data active = potentiation above about 50%; inconclusive = mostly about 30% to 49%
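D2 cells co-treated with compound plus 50 nM dopamine (EC20) for 90 min at 37 deg C to detect potentiation. Beta-arrestin recruitment was read as enzyme-fragment luminescence after 1 h at ambient temperature. Full response was set by 57 uM dopamine.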
D2 antagonist = D2 dopamine receptor (human) antagonism | HEK293 TREx D2 cells, calcium flux, dopamine EC80 | inhibition, % at 10 µM | 340,000 tested, 2% active | AID 485344; in the data active = inhibition above about 30%; inactive = below that, where a call was filed; also: 0% is about no effect
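Antagonism is scored as inhibition of an EC80 dopamine-evoked calcium signal in a force-coupled, tetracycline-inducible HEK293 T-REx D2 line, with compound present 180 s before agonist.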
D2 PAM-2 = D2 dopamine receptor (human) potentiation. potentiation, % at 10 µM. 340,000 tested, 0.34% active. P14416. AID 485347. HEK293 T-REx D2, calcium flux, EC20 dopamine potentiation;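 active = potentiation over 3 SD above the plate norm, cut at about 30% in these data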; also: 0% is about no effect
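Cells plated with tetracycline inducer and held overnight at 30 C; calcium dye loaded 30–90 min at room temperature; baseline taken, compound added and read 180 s; EC20 dopamine then added and read 180 s.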
D2 ag-1 = D2 dopamine receptor (human) agonism. activation, % at 2 µM. 340,000 tested, 0.53% active. HEK293 T-REx D2 cells, calcium flux agonist mode;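 active = activation over 3 SD above normal in the single-dose calcium agonist read, cut at about 30% in these data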; also: 0% is about no effect
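HEK293 Trex D2 cells, tetracycline-induced, o/n 30 C 5% CO2; no-wash Ca dye, RT 30–90 min; 10-cycle baseline, 23 nl cpd added, kinetic Ca read 180 s; agonist hits = positive Ca response.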
D2 ag-2 = agonists of human D2 dopamine receptor (beta-arrestin) | P14416 | activation, % (test concentration not listed) | DiscoveRx PathHunter D2 beta-arrestin, luminescence, 90 min; 100% = 57 uM dopamine signal | 360,000 tested, 0.084% active; in the data active = activation above about 40%; inconclusive = between about 15% and that limit
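Agonist mode: compounds alone added to overnight-plated D2 PathHunter cells for 90 min at 37 C, with 57 uM final dopamine (EC100) defining full response. Beta-arrestin recruitment detected by chemiluminescent reagent, read after 1 h at ambient temperature.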
D3 arrestin ag = confirmation of human D3 dopamine receptor agonists, beta-arrestin; 2,300 tested, 4% active; shares compounds with D2 ag-1; AID 720506; Potency, µM (highest dose often 76.9 µM), for inactives: at the highest dose activation, actives largely listed as activators; DiscoveRx D3 beta-arrestin cells, luminescence, 90 min;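 also: potency is read from the fitted curve at half-maximal effect; 100% = dopamine control response; nearly all actives have a fitted effect of over 70% in size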
Target sequence (P35462 whole entry, looked up): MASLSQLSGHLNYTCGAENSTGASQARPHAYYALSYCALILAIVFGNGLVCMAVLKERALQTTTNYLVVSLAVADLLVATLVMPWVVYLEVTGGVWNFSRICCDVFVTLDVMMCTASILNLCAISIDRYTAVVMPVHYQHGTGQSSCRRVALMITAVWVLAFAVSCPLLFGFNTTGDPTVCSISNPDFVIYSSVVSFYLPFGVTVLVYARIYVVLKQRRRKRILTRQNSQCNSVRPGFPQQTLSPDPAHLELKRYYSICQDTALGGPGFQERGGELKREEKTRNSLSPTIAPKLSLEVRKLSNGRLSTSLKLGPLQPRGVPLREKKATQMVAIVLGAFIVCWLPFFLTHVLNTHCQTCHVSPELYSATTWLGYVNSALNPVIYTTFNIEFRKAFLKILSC
D2 ag-3 = D2 receptor agonism, beta-arrestin counterscreen | 2,300 tested, 5.9% active | Potency, µM (top dose mostly 76.9 µM), for inactives: top-dose activation, hits mostly activators | DiscoveRx PathHunter D2 beta-arrestin, luminescence, 90 min; response scale: percent relative to full dopamine signal | shares compounds with D2 ag-1 | AID 720507; also: potency is read from the fitted curve at half-maximal effect; % of control where 0% means no effect; nearly all actives have a fitted effect of over 70% in size
Starred values were filed as active, the others as inactive; ? = inconclusive; / = no result shown. Only some compounds are listed: those with a hit (about 2.4% of all), similar ones and a draw of the others. Unless noted, calls follow the shape of the dose curve; as a rule, active = well fitted activation curve with a large enough effect; inconclusive = small, poorly fitted or top-dose-only effect; inactive = flat fitted curve, though single readings scatter.

SMILES	D2 PAM-1	D2 antagonist	D2 PAM-2	D2 ag-1	D2 ag-2	D3 arrestin ag	D2 ag-3
COc1cccc(NC(=O)CN2CCCN(S(=O)(=O)c3ccc(Br)cc3)CC2)c1	/	/	-5	0	/	/	/
O=C(CCNS(=O)(=O)c1ccccc1C(F)(F)F)N1CCCCCCC1	-2	3	-3	0	-2	1%	-2%
COc1ccccc1NC(=O)c1cc([N+](=O)[O-])ccc1NCCN1C(=O)CCC1=O	-5	-8	-24	47*	-3	-6%	-9%
c1ccc(N2CCN(CCc3nnc4n3CCCCC4)CC2)cc1	-20	27	11	32*	5	-2%	8%
CC(C)CC(C(=O)NCc1ccc(F)cc1)N1Cc2ccccc2C1=O (stereo not given)	/	/	4	-1	/	/	/
CN(C)CCNc1ncnc2oc(-c3ccccc3)c(-c3ccccc3)c12	-16	-3	-11	0	-8	/	/
CCOc1ccc(-n2c(=O)c3c(C)c(C(=O)N(C)C)sc3n(CC(=O)Nc3c(C)cc(C)cc3C)c2=O)cc1	/	/	-4	0	/	/	/
Oc1ccc(N2CCN(Cc3ccc(OCCCN4CCCCC4)cc3)CC2)cc1	5	91*	-29	72*	47*	?	4.5µM*
O=C(CSc1nnc(-c2cccc(Br)c2)o1)N1CCOCC1	5	13	2	0	-1	-4%	3%
Cc1ccc(CCNC(=O)c2sc3ncccc3c2-n2cccc2)cc1	/	/	1	0	/	/	/
Cc1cc(C(F)F)n2nc(C(=O)Nc3c(C)cccc3C)nc2n1	/	/	-9	0	/	/	/
COc1cc(NC(=O)CN2C(=O)c3ccccc3Sc3ccc(C(=O)N4CCCC4)cc32)cc(OC)c1	/	/	-1	0	/	/	/
C=CCn1c(SCC(=O)c2cccs2)nc2sc(C)c(C)c2c1=O	19	/	/	/	-1	/	/
COc1ccc(-c2[nH]ncc2CN2CCCC(C(=O)c3ccc(OC)cc3OC)C2)cc1 (stereo not given)	-15	1	-15	0	-4	/	/
O=C(/C=C/c1ccccc1)Nc1nc(-c2cccs2)ns1	/	/	/	1	/	/	/
COc1cccc(C(=O)NNC(=S)NC2CCCCC2)c1	-29	31*	-20	56*	-8	-4%	-5%
O=C(O)c1cn(-c2ccccc2)nc1-c1cccnc1	-1	5	2	1	0	/	/
COc1ccc(-c2nnn(CC(=O)Nc3ccc4c(c3)OCCO4)n2)cc1OC	-2	-9	8	1	0	/	/
O=C(CN1Cc2ccccc2C1=O)Nc1cc(F)ccc1F	/	/	-12	1	/	/	/
O=C(c1cc(-c2ccccc2Cl)on1)N1CCN(C(=O)c2ccco2)CC1	-18	4	-1	0	-2	/	/
O=C(Nc1nccs1)c1cccnc1	-5	12	-7	1	-2	-4%	-1%
COc1ccc(-c2ccc(SCC(=O)N3CCCC3)nn2)cc1OC	6	18	-2	1	1	1%	-2%
COc1cccc(-n2cc(CNCc3cn(C)nc3-c3ccccc3F)cn2)c1	24	85*	-22	79*	66*	6.3µM*	13µM*
COc1ccc(NC(=O)CCc2c(C)nn(-c3ccc(N4CCCC4)nn3)c2C)cc1Cl	/	/	6	0	/	/	/
CCNC(=O)C1(C)CCN(Cc2cccc(Oc3ccccc3)c2)C1 (stereo not given)	-12	/	/	/	-2	/	/
SMILES	D2 PAM-1	D2 antagonist	D2 PAM-2	D2 ag-1	D2 ag-2	D3 arrestin ag	D2 ag-3
CCOC(=O)C(NC(=O)c1ccccc1Cl)(Nc1ccc(C)c(C)c1)C(F)(F)F (stereo not given)	-9	-1	13	-1	2	/	/
O=[N+]([O-])c1cc(/C=N/N/C(=N/c2ccccn2)c2ccccn2)ccc1O	-23	-6	-9	29	-2	-25%	-13%
COc1cccc(N2CCN(Cc3cccnc3)CC2)c1	-11	-10	-8	24	3	/	/
O=C(Nc1cccs1)Nc1ccccc1Cl	-6	-1	-5	0	-1	/	/
CCOC(=O)C1(CC2CC2)CCN(Cc2cnc(N(C)C)s2)CC1	-3	68*	-33	75*	2	-5%	9%
O=C(Nc1ccccc1C(=O)OCc1cc(=O)n2c3c(sc2n1)CCCC3)c1ccccc1	/	/	-2	-2	/	/	/
CC(C)N=C1NN=C(c2ccc(Cl)c(Cl)c2)CS1	-7	5	-5	0	1	/	/
Nc1nc(N)nc(-c2ccc(Cl)c(Cl)c2)n1	-3	-9	-6	2	-1	-1%	-4%
COc1cc(CN2CCCCCC2)cc(OC)c1	-13	-7	-8	0	-2	/	/
COc1cccc(CN2CCN(C3CCN(c4cccc(C)c4C)CC3)CC2CCO)c1 (stereo not given)	15	73*	-9	71*	?	?	?
O=S(=O)(Cc1ccccc1)N1CCC(N2CCN(c3ccccc3)CC2)CC1	-4	89*	-19	83*	?	?	?
CC(C)(C)C1CCC(N2CCN(c3ccccc3)CC2)CC1 (stereo not given)	-48	86*	-35	73*	2	5%	?
CCn1nc(C(=O)N2CCN(Cc3ccc4c(c3)OCO4)CC2)c2ccccc2c1=O	-10	16	-24	50*	-2	-10%	3%
CCOC(=O)c1c(NC(=O)C(C)Sc2cccc[n+]2[O-])sc2c1CCN(Cc1ccccc1)C2 (stereo not given)	-16	-6	14	42*	-5	-3%	-7%
COc1ccccc1NS(=O)(=O)c1cc([N+](=O)[O-])ccc1N/N=C/c1c(C)[nH]c2ccccc12	-17	-26	15	19	-16	-43%	-14%
Cc1ccc(-n2c(SCC(=O)N3CCc4ccccc43)nc3c([nH]c4ccccc43)c2=O)cc1	/	/	0	1	/	/	/
CCCN(C(=O)CSc1n[nH]c(-c2ccc(OC)cc2)n1)c1c(N)n(Cc2ccccc2)c(=O)[nH]c1=O	-41	7	-2	0	-4	/	/
Cc1ccc(/C=C2/NC(=O)N(Cc3ccccc3F)C2=O)s1	-4	21	-4	7	-1	-4%	0%
Cc1ccc(C2(C)NC(=O)N(CC(=O)Nc3ccc(S(=O)(=O)Nc4nccs4)cc3)C2=O)cc1 (stereo not given)	4	-1	31*	-1	3	/	/
CC(OC(=O)/C=C/c1ccco1)C(=O)NC1CCCCC1C (stereo not given)	-1	5	11	0	-1	-2%	-4%

High-throughput results: PubChem, National Center for Advancing Translational Sciences (NCATS)
